Several values for one entry are separate records, joined by “and”; a condition that tells them apart may be missing. Equal entries are not always repeated. Results filed as inconclusive are left out. Entries that show only a call come without a potency. The source holds several records for some structures; these can differ, active in one and inactive in another. Activity calls are given as the source filed them. Unless noted, calls follow the shape of the dose curve; as a rule, active = well fitted curve in the direction sought with a large enough effect in the repeat runs; inconclusive = weak or mixed curves; inactive = no such curve, though single readings can be large; an effect the other way counts as inactive or inconclusive.
Legend:
[1] = qHTS assay to identify small molecule agonists of the sonic hedgehog signaling (Shh) pathway (AID 1259368; calls by dose curve;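 also: NIH/3T3-derived 3T3Gli1-Luc cells carrying a stable Gli1-driven firefly luciferase reporter; series mostly up to about 92 µM; nearly all actives have a fitted effect of over 15% in size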)
Procedure, shortened: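 3T3Gli1-Luc (NIH/3T3 clone, stable Gli1-Luc); 4 hr pre-incubation, then cpd in DMSO 24 hr, 37 C/5% CO2; luciferase reagent 30 min RT; luminescence.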

[2] = qHTS assay to identify small molecule antagonists of the sonic hedgehog signaling (Shh) pathway (AID 1259369; calls by dose curve; also: nearly all actives have a fitted effect of over 45% in size; also: potency is read from the fitted curve at half-maximal effect)
Procedure, shortened: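 3T3Gli1-Luc, conditioned-medium-stimulated, 24hr cpd, 37C/5% CO2; Gli1-driven firefly Luc luminescence after 30min RT with luciferase reagent. Cells plated 4hr before cpd.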

[3] = qHTS assay to identify small molecule agonists of the androgen receptor (AR) signaling pathway in the presence of an antagonist - cell viability counter screen (AID 1259379); also: nearly all actives have a fitted effect of over 25% in size; also: potency is read from the fitted curve at half-maximal effect
Procedure, shortened: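 Cells: MDA-kb2 (MMTV-luc, AR and GR elements), 3,000/well, 5 hr settle. Added: nilutamide 3.0uM final, then compounds (15 conc.). Incubation: 16 hr, 37C, no CO2. Read-out: CellTiter-Fluor, 1 hr, fluorescence.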

[4] = qHTS assay to identify small molecule agonists of the estrogen receptor beta (ER-beta) signaling pathway - cell viability counter screen (AID 1259380); also: nearly all actives have a fitted effect of over 30% in size; also: potency is read from the fitted curve at half-maximal effect
Procedure, shortened: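 HEK293T ER-beta-UAS-bla; 2% CS-FBS; 6 hr pre-plate, 16 hr cpd at 37C/5% CO2; LiveBLAzer read first, then CellTiter-Glo 30 min RT, luminescence.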

[5] = qHTS assay to identify small molecule antagonists of the estrogen receptor beta (ER-beta) signaling pathway - cell viability counter screen (AID 1259382); also: nearly all actives have a fitted effect of over 55% in size; also: potency is read from the fitted curve at half-maximal effect
Procedure, shortened: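 Cells: ER-beta-UAS-bla HEK293T, 2,000/well, 2% CS-FBS, 6 hr settle. Cpd + E2 (1nM final), 16 hr, 37C/5% CO2. Bla FRET substrate 2 hr RT, then CellTiter-Glo 30 min RT, luminescence.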

[6] = qHTS assay to identify small molecule agonists or antagonists of the thyroid stimulating hormone receptor (TSHR) signaling pathway - wild type cell line counter screen (AID 1259384; calls by dose curve)
Procedure, shortened: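 Counter screen in untransfected Hek293: compounds (15-point titration, triplicate) plus phosphodiesterase inhibitor Ro20-1724 added after 18 h plating; 30 min RT. Intracellular cAMP via competitive d2/cryptate immunoassay, 1 h incubation.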

[7] = target: Thyrotropin receptor (Homo sapiens) (UniProt P16473); assay: qHTS assay to identify small molecule antagonists of the thyroid stimulating hormone receptor (TSHR) signaling pathway (AID 1259385; calls by dose curve; also: nearly all actives have a fitted effect of over 20% in size)
Sequence of Thyrotropin receptor (Homo sapiens) (P16473 whole entry, looked up): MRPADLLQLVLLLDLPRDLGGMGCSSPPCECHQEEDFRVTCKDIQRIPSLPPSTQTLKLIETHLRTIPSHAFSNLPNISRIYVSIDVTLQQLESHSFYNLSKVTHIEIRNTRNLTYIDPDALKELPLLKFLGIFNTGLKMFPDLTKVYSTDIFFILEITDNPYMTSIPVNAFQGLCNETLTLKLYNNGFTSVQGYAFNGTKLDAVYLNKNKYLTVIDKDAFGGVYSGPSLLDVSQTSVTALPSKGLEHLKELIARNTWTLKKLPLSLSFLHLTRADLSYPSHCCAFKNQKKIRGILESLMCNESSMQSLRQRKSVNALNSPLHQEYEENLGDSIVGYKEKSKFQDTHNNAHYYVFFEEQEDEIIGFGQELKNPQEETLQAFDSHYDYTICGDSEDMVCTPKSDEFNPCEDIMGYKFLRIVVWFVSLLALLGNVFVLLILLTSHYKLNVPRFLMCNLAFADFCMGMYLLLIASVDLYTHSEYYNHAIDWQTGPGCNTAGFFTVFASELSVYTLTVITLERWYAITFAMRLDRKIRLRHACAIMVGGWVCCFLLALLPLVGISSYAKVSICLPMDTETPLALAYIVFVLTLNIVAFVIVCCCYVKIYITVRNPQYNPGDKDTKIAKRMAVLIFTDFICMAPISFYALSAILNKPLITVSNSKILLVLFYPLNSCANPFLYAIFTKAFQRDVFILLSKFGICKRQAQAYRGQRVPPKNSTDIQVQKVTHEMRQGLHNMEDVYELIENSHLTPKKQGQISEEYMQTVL
Procedure, shortened: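 Antagonist mode: compound-treated TSHR-expressing HEK293 cells were stimulated with 1.5 ng/mL TSH (final) in presence of Ro20-1724 for 30 min at RT. HTRF cAMP detection after 1 h; each compound tested at 15 concentrations, triplicate.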

[8] = qHTS assay to identify small molecule agonists of the estrogen receptor alpha (ER-alpha) signaling pathway in the presence of an antagonist - cell viability counter screen (AID 1259386);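 also: cells exposed to compounds for 22 h at 37 °C before the viability read; nearly all actives have a fitted effect of over 30% in size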; also: potency is read from the fitted curve at half-maximal effect
Procedure, shortened: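 VM7Luc4E2, stripped-serum pre-culture 5 d; 24hr plating; +ICI-182,780 10.0nM final; cpds 15 conc, 22hr, 37C/5% CO2; CellTiter-Fluor added at 21hr, fluorescence 1hr later.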

[9] = target: Progesterone receptor (Homo sapiens) (UniProt P06401); assay: qHTS assay to identify small molecule agonists of the progesterone receptor (PR) signaling pathway (AID 1346784; calls by dose curve; also: nearly all actives have a fitted effect of over 30% in size; also: potency is read from the fitted curve at half-maximal effect)
Sequence of Progesterone receptor (Homo sapiens) (P06401 whole entry, looked up): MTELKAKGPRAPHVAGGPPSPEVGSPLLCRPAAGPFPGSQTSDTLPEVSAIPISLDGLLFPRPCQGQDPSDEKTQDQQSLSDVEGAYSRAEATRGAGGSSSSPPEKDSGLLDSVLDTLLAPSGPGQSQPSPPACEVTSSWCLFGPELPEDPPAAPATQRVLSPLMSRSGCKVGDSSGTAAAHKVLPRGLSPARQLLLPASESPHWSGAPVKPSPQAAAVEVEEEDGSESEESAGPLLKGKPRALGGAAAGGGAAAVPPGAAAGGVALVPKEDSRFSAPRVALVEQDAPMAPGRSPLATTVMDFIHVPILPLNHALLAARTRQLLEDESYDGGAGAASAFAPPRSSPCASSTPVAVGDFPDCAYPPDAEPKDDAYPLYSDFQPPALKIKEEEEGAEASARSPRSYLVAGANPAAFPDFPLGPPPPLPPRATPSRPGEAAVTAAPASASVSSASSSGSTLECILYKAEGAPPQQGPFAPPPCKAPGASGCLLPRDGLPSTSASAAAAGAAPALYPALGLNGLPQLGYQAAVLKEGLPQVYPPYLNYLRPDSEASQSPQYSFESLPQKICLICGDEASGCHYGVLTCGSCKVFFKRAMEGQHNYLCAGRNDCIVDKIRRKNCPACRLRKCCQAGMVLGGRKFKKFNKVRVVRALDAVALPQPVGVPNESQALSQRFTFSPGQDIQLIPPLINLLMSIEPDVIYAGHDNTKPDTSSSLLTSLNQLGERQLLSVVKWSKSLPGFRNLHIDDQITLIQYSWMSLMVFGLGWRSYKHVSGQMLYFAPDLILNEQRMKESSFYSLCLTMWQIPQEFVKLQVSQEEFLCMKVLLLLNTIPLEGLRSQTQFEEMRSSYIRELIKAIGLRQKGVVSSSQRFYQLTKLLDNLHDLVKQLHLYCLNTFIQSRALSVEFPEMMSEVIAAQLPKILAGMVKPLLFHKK
Procedure, shortened: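 Using charcoal-stripped serum (2%) to limit endogenous steroids, PR-UAS-bla HEK 293T cells received compounds for 16 hr at 37C after 6 hr plating; beta-lactamase FRET fluorescence was recorded following 2 hr substrate loading at room temperature.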

[10] = target: Progesterone receptor (Homo sapiens) (UniProt P06401); assay: qHTS assay to identify small molecule antagonists of the progesterone receptor (PR) signaling pathway (AID 1346795; active = well fitted inhibition curve with a large enough effect in the signal ratio in the repeat runs, not every such curve was filed as active; the % refers to the signal ratio; also: potency is read from the fitted curve at half-maximal effect)
Procedure, shortened: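 Inhibition of R5020-induced (1 nM final) beta-lactamase reporter signal in PR-UAS-bla HEK293T cells was scored by FRET fluorescence after overnight (16 hr) compound treatment.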

[11] = qHTS assay to identify small molecule antagonists of the progesterone receptor (PR) signaling pathway - cell viability counter screen (AID 1346798); also: nearly all actives have a fitted effect of over 50% in size; also: potency is read from the fitted curve at half-maximal effect
Procedure, shortened: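 ATP content as viability readout: CellTiter-Glo luminescence, 30 min room temperature, in PR-UAS-bla HEK293T cells after 16 hr compound/R5020 treatment at 37C and 5% CO2.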

[12] = qHTS assay to identify small molecule agonists of the progesterone receptor (PR) signaling pathway - cell viability counter screen (AID 1346799; calls by dose curve; also: nearly all actives have a fitted effect of over 45% in size; also: potency is read from the fitted curve at half-maximal effect)
Procedure, shortened: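 Cytotoxicity in PR-bla HEK293T cells: 16 h compound, 37C; CellTiter-Glo added post-FRET read; luminescence after 30 min RT.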

[13] = qHTS assay to identify small molecule antagonists of the TGF-beta/Smad signaling pathway - cell viability counter screen (AID 1346824); also: nearly all actives have a fitted effect of over 50% in size
Procedure, shortened: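 Cytotoxicity counter-screen run in the same wells as the beta-lactamase Smad reporter read: CellTiter-Glo luminescence after 30 min at room temperature. HEK 293T SBE-bla cells had 5 hr compound exposure at 37 C with TGF-beta1 (0.25 ng/mL stock).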

[14] = qHTS assay to identify small molecule agonists of the TGF-beta/Smad signaling pathway - cell viability counter screen (AID 1346829); also: top concentration of the series differs between compounds; nearly all actives have a fitted effect of over 45% in size
Procedure, shortened: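 After overnight seating at 37 C and 5% CO2, reporter cells got compounds for 5 hr and FRET substrate for 2 hr; cell viability then came from CellTiter-Glo luminescence.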

[15] = qHTS assay to identify small molecule agonists of the TGF-beta/Smad signaling pathway (AID 1346859; active = well fitted activation curve with a large enough effect in the signal ratio in the repeat runs, not every such curve was filed as active; the % refers to the signal ratio; also: series mostly up to about 77 µM)
Procedure, shortened: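 Stable Smad binding element-beta-lactamase HEK 293T cells; 5 hr compound exposure at 37 C under 5% CO2; 2 hr room-temperature substrate step; fluorescence excited at 405 nm, collected at 460 nm and 530 nm.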

[16] = target: Estrogen receptor (Homo sapiens) (UniProt P03372); assay: qHTS assay to identify small molecule agonists of the estrogen receptor alpha (ER-alpha) signaling pathway in the presence of an antagonist (AID 1259383; calls by dose curve; also: top concentration of the series differs between compounds; nearly all actives have a fitted effect of over 15% in size)
Sequence of Estrogen receptor (Homo sapiens) (P03372 whole entry, looked up): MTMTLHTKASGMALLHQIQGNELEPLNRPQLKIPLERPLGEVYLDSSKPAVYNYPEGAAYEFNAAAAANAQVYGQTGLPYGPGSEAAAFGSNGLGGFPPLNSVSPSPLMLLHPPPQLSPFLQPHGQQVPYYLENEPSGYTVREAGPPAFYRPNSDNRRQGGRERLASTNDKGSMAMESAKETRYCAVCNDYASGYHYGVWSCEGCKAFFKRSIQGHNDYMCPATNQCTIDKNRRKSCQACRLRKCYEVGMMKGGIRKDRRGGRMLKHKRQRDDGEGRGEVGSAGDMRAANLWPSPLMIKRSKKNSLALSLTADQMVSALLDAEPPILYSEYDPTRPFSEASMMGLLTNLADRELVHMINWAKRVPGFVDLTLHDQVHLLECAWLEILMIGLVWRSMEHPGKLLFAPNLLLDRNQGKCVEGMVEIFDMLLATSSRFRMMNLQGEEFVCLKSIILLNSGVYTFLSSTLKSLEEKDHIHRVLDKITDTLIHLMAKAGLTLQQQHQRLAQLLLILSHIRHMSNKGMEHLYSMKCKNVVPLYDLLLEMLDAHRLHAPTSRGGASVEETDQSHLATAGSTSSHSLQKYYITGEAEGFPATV
Procedure, shortened: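 VM7Luc4E2, endog. ER-alpha + 4×ERE-luc; charcoal-stripped FBS, phenol red-free, 5 d; 24hr plating; +10.0nM ICI-182,780 (final); cpds 15 conc, 22hr, 37C/5% CO2; ONE-Glo luminescence.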

[17] = target: Thyrotropin-releasing hormone receptor (Homo sapiens) (UniProt P34981); assay: qHTS assay to identify small molecule antagonists of the thyrotropin-releasing hormone receptor (TRHR) signaling pathway (AID 1346877; active = well fitted inhibition curve with a large enough effect in the repeat runs, not every such curve was filed as active; also: series mostly up to about 51 µM)
Sequence of Thyrotropin-releasing hormone receptor (Homo sapiens) (P34981 whole entry, looked up): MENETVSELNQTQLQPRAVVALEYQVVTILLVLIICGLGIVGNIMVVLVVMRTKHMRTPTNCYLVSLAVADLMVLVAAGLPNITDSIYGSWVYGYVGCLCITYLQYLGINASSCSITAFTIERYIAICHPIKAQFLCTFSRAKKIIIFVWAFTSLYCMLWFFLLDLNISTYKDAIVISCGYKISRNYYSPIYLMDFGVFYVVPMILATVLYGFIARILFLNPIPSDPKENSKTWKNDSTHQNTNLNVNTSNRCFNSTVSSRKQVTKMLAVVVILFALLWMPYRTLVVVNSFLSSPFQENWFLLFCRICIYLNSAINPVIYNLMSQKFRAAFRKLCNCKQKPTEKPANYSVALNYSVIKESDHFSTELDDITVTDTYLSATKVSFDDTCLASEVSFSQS
Procedure, shortened: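 Intracellular calcium fluorescence, read kinetically every second over 3 min, reports TRH-evoked signalling in HEK293 cells carrying TRHR. Test compounds were added 5 min ahead of a 1 nM TRH challenge.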

[18] = target: Androgen receptor (Homo sapiens) (UniProt P10275); assay: qHTS assay to identify small molecule agonists of the androgen receptor (AR) signaling pathway in the presence of an antagonist (AID 1259381; calls by dose curve; also: nearly all actives have a fitted effect of over 15% in size)
Sequence of Androgen receptor (Homo sapiens) (P10275 whole entry, looked up): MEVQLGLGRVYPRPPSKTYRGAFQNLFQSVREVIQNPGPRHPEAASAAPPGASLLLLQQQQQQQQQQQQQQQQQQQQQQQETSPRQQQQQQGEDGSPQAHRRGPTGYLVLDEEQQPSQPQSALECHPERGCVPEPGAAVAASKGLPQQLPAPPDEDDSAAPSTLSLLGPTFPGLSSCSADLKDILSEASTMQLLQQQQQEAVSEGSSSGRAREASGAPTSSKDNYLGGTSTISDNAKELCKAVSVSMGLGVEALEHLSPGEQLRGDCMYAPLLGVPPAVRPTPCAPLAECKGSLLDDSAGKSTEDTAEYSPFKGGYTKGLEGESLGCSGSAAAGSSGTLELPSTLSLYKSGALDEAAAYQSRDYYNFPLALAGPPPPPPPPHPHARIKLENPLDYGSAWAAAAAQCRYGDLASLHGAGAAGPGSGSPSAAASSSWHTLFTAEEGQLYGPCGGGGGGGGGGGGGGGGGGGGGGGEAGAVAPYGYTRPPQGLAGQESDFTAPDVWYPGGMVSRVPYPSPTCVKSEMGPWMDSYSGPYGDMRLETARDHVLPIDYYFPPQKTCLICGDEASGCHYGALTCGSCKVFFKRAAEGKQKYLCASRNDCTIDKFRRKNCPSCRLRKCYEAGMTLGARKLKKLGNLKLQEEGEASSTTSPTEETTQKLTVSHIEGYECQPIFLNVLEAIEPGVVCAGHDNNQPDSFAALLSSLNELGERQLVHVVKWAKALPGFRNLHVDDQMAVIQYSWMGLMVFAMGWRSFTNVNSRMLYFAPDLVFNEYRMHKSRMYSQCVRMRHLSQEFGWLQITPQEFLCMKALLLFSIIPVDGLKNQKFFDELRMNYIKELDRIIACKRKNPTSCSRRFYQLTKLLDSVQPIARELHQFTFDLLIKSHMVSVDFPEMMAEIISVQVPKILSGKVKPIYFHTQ
Procedure, shortened: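 MDA-kb2 cells, 3,000/well, rested 5hr at 37C/0% CO2 → nilutamide 3.0uM final or buffer → compounds, 15 conc. → 16hr at 37C → ONE-Glo, 30min RT → luminescence.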

Row | SMILES | outcome [1] | Potency [2] | Potency [3] | Potency [4] | Potency [5] | Potency [6] | Potency [7] | Potency [8] | Potency [9] | Potency [10] | Potency [11] | Potency [12] | Potency [13] | Potency [14] | outcome [15] | Potency [16] | Potency [17] | Potency [18]
1 | CCCCC(CC)C(=O)O (stereo not drawn) | inactive | inactive | inactive | inactive | inactive | inactive | inactive | inactive | inactive | inactive | inactive | inactive | inactive | inactive | inactive |  |  | 
2 | Cc1cccc(C)c1 | inactive | inactive | inactive | inactive | inactive | inactive |  | inactive | inactive | inactive | inactive | inactive | inactive | inactive | inactive | inactive | inactive | 
3 | CN(C)C(=O)Nc1ccc(Cl)c(Cl)c1 | inactive | inactive | inactive | inactive | inactive | inactive |  | inactive | inactive | inactive | inactive | inactive | inactive | inactive | inactive | inactive | inactive | inactive
4 | O=C1OC2(c3ccccc31)c1cc(Br)c(O)c(Br)c1Oc1c2cc(Br)c(O)c1Br | inactive | inactive | 7.81 µM (active) and 22.3 µM (active) and 11.9 µM (active) | inactive | inactive |  |  | 11 µM (active) and 19.9 µM (active) and 10.6 µM (active) | inactive |  | inactive | inactive | inactive | inactive |  | inactive |  | 
5 | O=c1[nH]cnc2c1ncn2[C@H]1CC[C@@H](CO)O1 | inactive | inactive | inactive | inactive | inactive | inactive |  | inactive | inactive | inactive | inactive | inactive | inactive | inactive | inactive | inactive |  | 
6 | COc1ccc2cc(S(=O)(=O)N[C@H](CC(=O)N[C@H](Cc3ccc(CN4[C@H](C)CCC[C@@H]4C)cc3)C(=O)N(C)C(C)C)c3ccc4c(c3)OCO4)ccc2c1 | inactive | inactive | 51.6 µM (active) | 18.3 µM (active) | 29 µM (active) | inactive |  | 36.5 µM (active) | inactive | 57.9 µM (active) |  | 29 µM (active) |  |  |  | inactive |  | 
7 | O=C(O)c1ccccc1 | inactive | inactive | inactive | inactive | inactive | inactive |  | inactive | inactive and 596 nM (active) | inactive | inactive | inactive | inactive | inactive | inactive | inactive |  | 
8 | CC(=O)Nc1c(I)c(NC(C)=O)c(I)c(C(=O)O)c1I | inactive | inactive | inactive | inactive | inactive | inactive | inactive | inactive | inactive | inactive | inactive | inactive | inactive | inactive | inactive |  |  | 
9 | COc1ccc(OC(F)(F)F)cc1CN[C@H]1CCCN[C@H]1c1ccccc1 | inactive | 10.9 µM (active) | 48.6 µM (active) | 34.4 µM (active) | 30.6 µM (active) | inactive |  | inactive | inactive |  | 30.6 µM (active) | 24.3 µM (active) | inactive | inactive |  | inactive |  | 
10 | CCCc1cc(=O)[nH]c(=S)[nH]1 | inactive | inactive | inactive | inactive | inactive | inactive | inactive | inactive | inactive | inactive | inactive | inactive | inactive | inactive | inactive | inactive | inactive | 
11 | NC(CO)(CO)CO | inactive | inactive | inactive | inactive | inactive | inactive | inactive | inactive | inactive | inactive | inactive | inactive | inactive | inactive | inactive | inactive | inactive | 
12 | CCCCC1(COC(=O)CCC(=O)O)C(=O)N(c2ccccc2)N(c2ccccc2)C1=O | inactive | inactive | inactive | inactive | inactive | inactive | inactive | inactive | inactive | inactive | inactive | inactive | inactive | inactive | inactive | inactive | inactive | inactive
13 | Cc1cc(=O)oc2cc(O)ccc12 | inactive | 15.4 µM (active) and 17.2 µM (active) and inactive | inactive | inactive | inactive | inactive | inactive | inactive | inactive | inactive | inactive | inactive | inactive | inactive |  | inactive | inactive | 
14 | O=C1NC(=O)C(c2ccccc2)(c2ccccc2)N1 | inactive | inactive | inactive | inactive | inactive | inactive | inactive | inactive | inactive | inactive | inactive | inactive | inactive | inactive | inactive |  | inactive | 
